Test results: PubChem BioAssay (NCI)
“And” between values parts separate entries of the source, which are not always exact repeats. Equal values may be shown once. The panel holds about 83,000 compounds, 20% with a hit somewhere; the sample as a whole holds those more often.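 Step 1: grow cells in 96-well plates. Step 2: add test compound at a single concentration. Step 3: incubate 48 h. Step 4: record percent growth.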 The source made the active and inactive calls. The calls were made as follows: active = growth percent below 10; inactive = the rest.

What was measured:
Experiment in all cases: NCI-60 one-dose screen, 48 h (100 = growth as untreated, 0 = no growth, -100 = all killed)
Settings in all cases: 10 µM unless noted
NCI-H23 lung = test system: NCI-H23 lung
NCI-H226 lung = test system: NCI-H226 lung
NCI-H322M lung = test system: NCI-H322M lung
HOP-62 NSCLC = test system: HOP-62 NSCLC
NCI-H460 lung = test system: NCI-H460 lung
HOP-92 NSCLC = test system: HOP-92 NSCLC
NCI-H522 lung = test system: NCI-H522 lung
A549/ATCC NSCLC = test system: A549/ATCC NSCLC
786-0 renal = test system: 786-0 renal
COLO 205 colon = test system: COLO 205 colon
DU-145 prostate = test system: DU-145 prostate
K-562 leukemia = test system: K-562 leukemia
MALME-3M melanoma = test system: MALME-3M melanoma
MDA-MB-231 breast = test system: MDA-MB-231 breast
RXF 393 renal = test system: RXF 393 renal
SF-268 CNS = test system: SF-268 CNS
SF-295 CNS = test system: SF-295 CNS
SF-539 CNS = test system: SF-539 CNS
UACC-257 melanoma = test system: UACC-257 melanoma
M14 melanoma = test system: M14 melanoma

Measured: growth

O=C1NC(=O)C(=Cc2ccccc2)C(=O)N1
inactive: NCI-H23 lung 98.5% and 102% | NCI-H226 lung 96.1% and 101% | NCI-H322M lung 106% and 105% | HOP-62 NSCLC 94.9% and 92.6% | NCI-H460 lung 127% and 105% | HOP-92 NSCLC 85.9% and 109% | NCI-H522 lung 96.1% and 94.5% | A549/ATCC NSCLC 101% and 91.4% | 786-0 renal 102% and 107% | COLO 205 colon 135% and 109% | DU-145 prostate 103% and 111% | K-562 leukemia 86.2% and 112% | MALME-3M melanoma 96.1% and 109% | MDA-MB-231 breast 96.4% and 110% | RXF 393 renal 98.5% and 116% | SF-268 CNS 92.9% and 104% | SF-295 CNS 107% and 102% | SF-539 CNS 133% and 101% | UACC-257 melanoma 98.6% | M14 melanoma 103% and 106%

CCCCCCCCCCCCCCCC[n+]1ccccc1
inactive: NCI-H322M lung 11.4% and 40.2%
active: NCI-H23 lung -38.3% and -24.8% | NCI-H226 lung -77.3% and -0.958% | HOP-62 NSCLC -84.4% and -49.3% | NCI-H460 lung -88.3% and -83.1% | HOP-92 NSCLC -48.4% and -41.7% | NCI-H522 lung -57.3% and -67.7% | A549/ATCC NSCLC -61.4% | 786-0 renal -73% and -92.8% | COLO 205 colon -77.6% and -71.5% | DU-145 prostate -74.4% and -12.9% | K-562 leukemia -44.3% and 0.871% | MALME-3M melanoma -56.5% and -38% | MDA-MB-231 breast -40.7% and -32.7% | RXF 393 renal -86.7% | SF-268 CNS -58.9% and -32.7% | SF-295 CNS -69.1% and -56.5% | SF-539 CNS -70.3% and -27.4% | UACC-257 melanoma -52.2% and -26.1% | M14 melanoma -49% and -77.5%

CC/C(Cc1ccccc1)=C(\c1ccc(OCCN2CCCC2)cc1)c1ccc(OC(=O)NCc2ccccc2)cc1
inactive: NCI-H23 lung 90.8% | NCI-H226 lung 92.1% | NCI-H322M lung 84.9% | HOP-62 NSCLC 76.7% | HOP-92 NSCLC 38.6% | NCI-H522 lung 81.5% | A549/ATCC NSCLC 42.4% | 786-0 renal 20.7% | DU-145 prostate 61.1% | MDA-MB-231 breast 51.6% | RXF 393 renal 56.5% | SF-268 CNS 67.7% | SF-295 CNS 86.2% | SF-539 CNS 59% | UACC-257 melanoma 58.1%
active: NCI-H460 lung -45.2% | COLO 205 colon -66.6% | K-562 leukemia -39.1% | MALME-3M melanoma -59.6% | M14 melanoma -60.7%

CC(=O)OC1CC2(O)C(CCC3(C)C(c4ccc(=O)oc4)CCC32O)C2(C)CCC(OC3OC(CO)C(O)C(O)C3O)C=C12 (stereo not given)
active: NCI-H23 lung -57.2% | NCI-H226 lung -91.6% | NCI-H322M lung -81.6% | HOP-62 NSCLC -70.7% | NCI-H460 lung -75.3% | HOP-92 NSCLC -24.2% | NCI-H522 lung -39.2% | A549/ATCC NSCLC -72.9% | 786-0 renal -74.6% | COLO 205 colon -47.1% | DU-145 prostate -100% | K-562 leukemia -30.4% | MALME-3M melanoma -43.7% | MDA-MB-231 breast -20.3% | RXF 393 renal -45% | SF-268 CNS -97.4% | SF-295 CNS -62.2% | SF-539 CNS -97.9% | UACC-257 melanoma -62.3% | M14 melanoma -78%

C[C@]12C[C@H](c3ccoc3)OC(=O)[C@H]1CC[C@@]1(C)[C@@H]2[C@H]2C=C[C@]1(O)C(=O)O2
inactive: NCI-H23 lung 102% | NCI-H226 lung 101% | NCI-H322M lung 79.1% | HOP-62 NSCLC 104% | NCI-H460 lung 108% | HOP-92 NSCLC 81.3% | NCI-H522 lung 68.1% | A549/ATCC NSCLC 84.5% | 786-0 renal 91.9% | COLO 205 colon 104% | DU-145 prostate 109% | K-562 leukemia 76.9% | MALME-3M melanoma 101% | MDA-MB-231 breast 102% | RXF 393 renal 102% | SF-268 CNS 98.3% | SF-295 CNS 91.1% | SF-539 CNS 92.4% | UACC-257 melanoma 86.2% | M14 melanoma 87.6%

CC[C@H](C)[C@H](NC(=O)[C@H]1CCCCN1C)C(=O)N(C)[C@H](CCc1nc(C(=O)N[C@@H](Cc2ccccc2)C[C@H](C)C(=O)O)cs1)C(C)C
inactive: NCI-H23 lung 29.9% | NCI-H226 lung 31% | NCI-H322M lung 49.9% | HOP-62 NSCLC 12.6% | HOP-92 NSCLC 30.3% | A549/ATCC NSCLC 22.4% | 786-0 renal 31.8% | MALME-3M melanoma 78.4% | MDA-MB-231 breast 11.2% | RXF 393 renal 31.8% | SF-268 CNS 20.9% | UACC-257 melanoma 53.4%
active: NCI-H460 lung 8.77% | NCI-H522 lung -6.97% | COLO 205 colon -37.9% | DU-145 prostate 9.58% | K-562 leukemia 6.62% | SF-295 CNS -1.24% | SF-539 CNS -12.9% | M14 melanoma 4.31%

O=c1[nH]c(=O)n(Cl)c(=O)n1Cl
inactive: NCI-H23 lung 99.2% | NCI-H226 lung 98.4% and 104% | NCI-H322M lung 108% and 119% | HOP-62 NSCLC 109% and 98.3% | NCI-H460 lung 116% and 109% | HOP-92 NSCLC 101% and 91.2% | NCI-H522 lung 101% and 100% | A549/ATCC NSCLC 105% and 112% | 786-0 renal 115% and 99.5% | COLO 205 colon 117% and 123% | DU-145 prostate 142% | K-562 leukemia 109% | MALME-3M melanoma 106% and 110% | MDA-MB-231 breast 99.1% and 113% | RXF 393 renal 114% and 120% | SF-268 CNS 108% and 136% | SF-295 CNS 101% and 114% | SF-539 CNS 106% and 92.5% | UACC-257 melanoma 99.5% and 117% | M14 melanoma 103% and 98.4%

O=C1C=C(N2CC2)c2ccccc2C1=O
active: K-562 leukemia 9.26%
inactive: NCI-H23 lung 41.4% | NCI-H226 lung 92% | NCI-H322M lung 91.1% | HOP-62 NSCLC 76% | NCI-H460 lung 23.2% | HOP-92 NSCLC 119% | NCI-H522 lung 52.7% | A549/ATCC NSCLC 54.3% | 786-0 renal 104% | COLO 205 colon 94.3% | DU-145 prostate 12.1% | MALME-3M melanoma 106% | MDA-MB-231 breast 88.8% | RXF 393 renal 85.9% | SF-268 CNS 51.6% | SF-295 CNS 23.6% | SF-539 CNS 63.3% | UACC-257 melanoma 83.1% | M14 melanoma 63.6%

Cc1nnc([S-])o1.[Au+].c1ccc([PH+](c2ccccc2)c2ccccc2)cc1
inactive: NCI-H23 lung 61.5% | NCI-H226 lung 114% | NCI-H322M lung 88.4% | HOP-62 NSCLC 121% | NCI-H460 lung 86% | A549/ATCC NSCLC 76.4% | 786-0 renal 38.8% | COLO 205 colon 55.4% | DU-145 prostate 62.4% | K-562 leukemia 12.8% | MALME-3M melanoma 48.1% | MDA-MB-231 breast 61.4% | SF-268 CNS 43.4% | SF-295 CNS 92.1% | SF-539 CNS 67.8% | UACC-257 melanoma 27.9% | M14 melanoma 31.8%
active: HOP-92 NSCLC -9.28% | NCI-H522 lung -81.1% | RXF 393 renal -53.8%

CCCCS(=O)(=O)Cl
inactive: NCI-H23 lung 108% | NCI-H226 lung 100% | NCI-H322M lung 111% | HOP-62 NSCLC 122% | NCI-H460 lung 106% | HOP-92 NSCLC 97.4% | NCI-H522 lung 99.8% | A549/ATCC NSCLC 109% | 786-0 renal 103% | COLO 205 colon 109% | DU-145 prostate 113% | K-562 leukemia 107% | MALME-3M melanoma 108% | MDA-MB-231 breast 111% | RXF 393 renal 112% | SF-268 CNS 108% | SF-295 CNS 102% | SF-539 CNS 99% | UACC-257 melanoma 110% | M14 melanoma 99.1%

C/C(=N/OC(=O)N(C)C)c1ccc(Cl)c(Cl)c1
inactive: NCI-H23 lung 98.2% | NCI-H226 lung 102% | NCI-H322M lung 96.1% | HOP-62 NSCLC 107% | NCI-H460 lung 107% | HOP-92 NSCLC 102% | NCI-H522 lung 102% | A549/ATCC NSCLC 82.7% | 786-0 renal 103% | COLO 205 colon 111% | DU-145 prostate 121% | K-562 leukemia 120% | MALME-3M melanoma 115% | MDA-MB-231 breast 105% | RXF 393 renal 108% | SF-268 CNS 105% | SF-295 CNS 112% | SF-539 CNS 114% | UACC-257 melanoma 97.4% | M14 melanoma 113%

CC[C@H](C)[C@H](NC(=O)CN(C)C)C(=O)N(C)[C@H](C[C@@H](OC(C)=O)c1nc(C(=O)NC23C4C5C2C2C3C4C52C(=O)OC)cs1)C(C)C (stereo not given in full)
inactive: NCI-H23 lung 21.3% | NCI-H226 lung 31.7% | NCI-H322M lung 42.2% | HOP-62 NSCLC 19.4% | HOP-92 NSCLC 66.1% | NCI-H522 lung 24.1% | A549/ATCC NSCLC 21.3% | 786-0 renal 31.3% | MALME-3M melanoma 35.1% | SF-268 CNS 21.1% | UACC-257 melanoma 49.2%
active: NCI-H460 lung 3.35% | COLO 205 colon -7.69% | DU-145 prostate 2.37% | K-562 leukemia 7.65% | MDA-MB-231 breast 1.39% | RXF 393 renal 2.8% | SF-295 CNS 9.98% | SF-539 CNS -1.99% | M14 melanoma -35.8%

O=C(NC1=NCC[Se]1)c1ccccc1O
active: MALME-3M melanoma -22.9%
inactive: NCI-H23 lung 65.6% | NCI-H226 lung 62.9% | NCI-H322M lung 49.4% | HOP-62 NSCLC 39% | NCI-H460 lung 16.2% | HOP-92 NSCLC 63.5% | NCI-H522 lung 60.9% | A549/ATCC NSCLC 56.8% | 786-0 renal 94.7% | COLO 205 colon 124% | DU-145 prostate 61.1% | K-562 leukemia 50.7% | MDA-MB-231 breast 69.3% | RXF 393 renal 44% | SF-268 CNS 43.3% | SF-295 CNS 95.4% | SF-539 CNS 52.9% | UACC-257 melanoma 55.3% | M14 melanoma 42%
